Measured values from paper PMC13494018.

B1: design_601_c3fd07b4-2f34-4ad8-bd4e-2749faf628eb_587_dldesign_0_cycle1_af2pred (protein)
chain: NEEKAKTALSEGNAYYRMALDAVKIGVKKEDVLALIDEAEKYFEKAAELYKDNPEKAKKIKELGKEKTEEARKALEEA
B2: design_601_c3fd07b4-2f34-4ad8-bd4e-2749faf628eb_475_dldesign_0_cycle1_af2pred (protein)
chain: DEFTEKAKEFAEEVKKKSKELVAKAEAGDAETAKEKRKEAVKLLSEAFSLSVKAKKESKEAYEYMKEAEEIASDAVIKISEIEKKKAA
B3: design_601_c3fd07b4-2f34-4ad8-bd4e-2749faf628eb_1417_dldesign_0_cycle1_af2pred (protein)
chain: EEEKLKEAAKRLHEAREKTNEAEQKLKLEGKKNAEELKKELEAAAKVAKAVAEEVKANPEYAKIAETLAKRAEKAAQEA
B4: design_601_c3fd07b4-2f34-4ad8-bd4e-2749faf628eb_461_dldesign_0_cycle1_af2pred (protein)
chain: SAEEEAKKLLEEVKKAMSAANFAMAEDLEEGEKAWEEAKKKAKELLEKAEKLNKEEAKKVKEAVEKGEKTYKRIKKDHEEAEKRAKER
B5: design_601_c3fd07b4-2f34-4ad8-bd4e-2749faf628eb_190_dldesign_0_cycle1_af2pred (protein)
chain: SMEGQELKDKAVDALGDAHLLKIKGKEIDPEIVKIAEKAEEAAKKALKLIKEGNLEEAKEELEKAEELVKKAKELLKKKE
B6: design_601_c3fd07b4-2f34-4ad8-bd4e-2749faf628eb_648_dldesign_0_cycle1_af2pred (protein)
chain: GTEEALERVRRGAERARRLLDEARKYGADKEKVDALTKEADEALAAAEENPEKAPEYLKRIAEISAEAAELRAEAFAKK
B7: design_601_c3fd07b4-2f34-4ad8-bd4e-2749faf628eb_503_dldesign_0_cycle1_af2pred (protein)
chain: AEKAIGNAHAYKNILKSEAEWSKKLPLEERKKRLKELVEEIAKIAAEAGEEVAEKFRKEAEAFAEEALKKQEEE
B8: design_601_c3fd07b4-2f34-4ad8-bd4e-2749faf628eb_592_dldesign_0_cycle1_af2pred (protein)
chain: SSADILREYRRALQEATKAAAAADPANKEEILKEGAKAREEVVDAFSESDELGKKTAEEQLAKIKARKKAAE
B9: design_601_c3fd07b4-2f34-4ad8-bd4e-2749faf628eb_419_dldesign_0_cycle1_af2pred (protein)
chain: GKEELLKKAKKAMEETKKAIKEGKKLIKEGASKEELEKAAEELRKKAKEVRELGKELPELKPEAAKVAQEAYETAAELDVEAKKK
B10: design_601_c3fd07b4-2f34-4ad8-bd4e-2749faf628eb_731_dldesign_0_cycle1_af2pred (protein)
chain: AEAKKELTEEVFEALEYRNEIERKDPELGKKARELLRKAFEEGRKLIKADPEEGTKKAAEIVKKVREEIKKLAE
B11: design_601_c3fd07b4-2f34-4ad8-bd4e-2749faf628eb_821_dldesign_0_cycle1_af2pred (protein)
chain: EAAAAAAAGEEARRLTRKRLERAEEAEKTKSPLQAANAWLAASEFARHAAEALAKNYPSATETIAELRALAEEAEAKAKELL
B12: design_601_c3fd07b4-2f34-4ad8-bd4e-2749faf628eb_352_dldesign_0_cycle1_af2pred (protein)
chain: AKEDQEASSEMMRYLTKAGKLAKEIGEEEYEKALKEREKVLELSVEDPKKGLEAAKEVLKEYEEKYKKAEEEKKA
B13: design_601_c3fd07b4-2f34-4ad8-bd4e-2749faf628eb_334_dldesign_0_cycle1_af2pred (protein)
chain: DPASEEAKKLADKMRTAQRLFKQAGLALKEGKRDVDAVAEGYALAKEADPEFAEALEEALKKSVGEEKGTALIEEAKALAKAKAAA
B14: design_601_c3fd07b4-2f34-4ad8-bd4e-2749faf628eb_83_dldesign_0_cycle1_af2pred (protein)
chain: NEEAKKAYEKAKKVIEKVLKLAKENPELAEAEEQAKKALEKAEEGLKKGDVGLTESALTRAEHLLEVAEAKIAA
B15: design_601_c3fd07b4-2f34-4ad8-bd4e-2749faf628eb_877_dldesign_0_cycle1_af2pred (protein)
chain: NEKAKEALKENKEAAELARKLAKEGIAPEEAARLAQKLQETAAVMKMADKVPKETLEEAIKEGKKAAEEVKKLAKA
B16: design_601_c3fd07b4-2f34-4ad8-bd4e-2749faf628eb_1122_dldesign_0_cycle1_af2pred (protein)
chain: MEEEKIRKRQAELLKEEAEKEMAAAKASTDAAEAANLGLFARQLYRSAAKIDKENKEEYLKLAEKAEEETKAIVAAKKAA
B17: design_601_c3fd07b4-2f34-4ad8-bd4e-2749faf628eb_1384_dldesign_0_cycle1_af2pred (protein)
chain: SKIELLKKAAEYVEEAAKLAKEGGRVSDVIKLLQKAYELAKKAGDEETAKLIKEAAFAVPDPEKAYKLLKEAAERLKEKAKKLE
B18: design_601_c3fd07b4-2f34-4ad8-bd4e-2749faf628eb_257_dldesign_0_cycle1_af2pred (protein)
chain: VELAKEMKKLIAEAARAAKEDPKKAAKLLKEAAKKAKEIGEIAEPAAKLLEEAAKLLEEGPEKAPEAATLLSEARAEANYVIKSLEL
B19: design_601_c3fd07b4-2f34-4ad8-bd4e-2749faf628eb_1485_dldesign_0_cycle1_af2pred (protein)
chain: GYKERAKKEIEEAKKNLEKAKADPSTAVSLLTDAIAHANAAKSLAEKLEKTDPETGKELIEEAKEIREEAKKVLAERNAA

molecular target: VTCN1, Q7Z7D3
Sequence (Q7Z7D3 whole entry): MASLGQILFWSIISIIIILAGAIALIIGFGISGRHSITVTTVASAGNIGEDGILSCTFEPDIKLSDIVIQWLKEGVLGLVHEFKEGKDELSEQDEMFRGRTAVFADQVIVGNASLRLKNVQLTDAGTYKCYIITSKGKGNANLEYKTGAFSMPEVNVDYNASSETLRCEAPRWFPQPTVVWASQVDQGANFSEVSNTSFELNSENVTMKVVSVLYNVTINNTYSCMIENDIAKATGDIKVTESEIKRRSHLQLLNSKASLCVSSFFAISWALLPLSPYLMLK

Binding in a display sort, inactive:
B1 not found
B2 not found
B3 not found
B4 not found
B5 not found
B6 not found
B7 not found
B8 not found
B9 not found
B10 not found
B11 not found
B12 not found
B13 not found
B14 not found
B15 not found
B16 not found
B17 not found
B18 not found
B19 not found
